Assay outcomes: PubChem BioAssay, National Center for Advancing Translational Sciences (NCATS)
Ub-GFP proteasome = proteasome inhibitors stabilizing ubiquitin-GFP reporter | AID 526 | Potency, µM (highest dose often 45.9 µM), without a hit: at the highest dose activation (GFP accumulation), hits mostly activators | Ubiquitin-GFP reporter cells, proteasome inhibition, GFP fluorescence; response scale: untreated = 0%, 10 µM MG-132 = 100% | 67,000 tested, under 10 active; active = well fitted activation curve with a large enough effect, not every such curve was filed as active; inconclusive = small, poorly fitted or top-dose-only effect, or another doubt; inactive = no such curve, though single readings can be large or run the other way; also: potency is read from the fitted curve at half-maximal effect
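Proteasome block read as GFP accumulation: ubiquitin(G76V)-GFP U2OS cells exposed to compound (2.9 nM–46 uM) for 4 hr at 37 C. Normalization used untreated cells as 0% and 10 uM MG-132 as 100%; concentration-response curves fitted.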
GFP derepression = derepresses silenced GFP locus in mouse C127i cells | mouse C127i GFP locus derepression, cytometry, 30 h | Potency, µM (doses to about 46.1 µM), for the others: at the top dose GFP derepression (activation) | actives 0.09% (n = 68,000) | AID 597; also: % of control where 0% means no effect
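Derepression screen: silenced CMV-GFP reporter in murine C127i cells, 30 h compound incubation at 37 C, washed cells imaged by laser-scanning cytometer to enumerate GFP-expressing objects of 20 to 120 um.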
Tau fil binding = tau filament binding | Potency, µM (doses to about 57.1 µM), inactives show at the highest dose activity change, negative = inhibition | actives 2% (n = 71,000) | recombinant tau filaments, thioflavin S fluorescence, 15 h; filaments grown with octadecylsulfate alongside compound | AID 596;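 also: potency is read from the fitted curve at half-maximal effect; % is scaled to controls: 0 for no effect and ±100 for the full control effect; actives lower thioflavin S fluorescence by blocking filaments or displacing dye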
Target sequence (P10636 whole entry, looked up): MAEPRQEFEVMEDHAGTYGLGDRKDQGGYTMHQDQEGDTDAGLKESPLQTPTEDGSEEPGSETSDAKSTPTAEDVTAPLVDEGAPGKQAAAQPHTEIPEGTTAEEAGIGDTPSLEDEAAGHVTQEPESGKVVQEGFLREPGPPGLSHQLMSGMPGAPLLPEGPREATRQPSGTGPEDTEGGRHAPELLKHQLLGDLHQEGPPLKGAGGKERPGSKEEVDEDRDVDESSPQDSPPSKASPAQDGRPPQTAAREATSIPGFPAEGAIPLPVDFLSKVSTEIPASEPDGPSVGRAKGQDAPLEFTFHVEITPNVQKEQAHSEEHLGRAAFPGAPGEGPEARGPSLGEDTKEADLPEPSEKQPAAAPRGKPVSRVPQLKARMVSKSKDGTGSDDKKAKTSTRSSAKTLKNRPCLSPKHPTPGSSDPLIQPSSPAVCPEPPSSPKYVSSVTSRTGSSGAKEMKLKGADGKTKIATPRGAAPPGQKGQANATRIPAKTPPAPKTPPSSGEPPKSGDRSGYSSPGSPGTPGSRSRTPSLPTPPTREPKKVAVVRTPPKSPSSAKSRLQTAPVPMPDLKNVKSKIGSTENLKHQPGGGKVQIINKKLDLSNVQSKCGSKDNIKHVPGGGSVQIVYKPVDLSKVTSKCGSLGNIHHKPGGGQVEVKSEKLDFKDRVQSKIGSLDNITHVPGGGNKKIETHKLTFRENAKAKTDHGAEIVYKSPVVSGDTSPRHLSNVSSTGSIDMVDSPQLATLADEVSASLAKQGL
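Recombinant tau protein (human, 1 uM final) plus 30 uM ODS in HEPES pH 7.4 with NaCl, DTT and thioflavine S. Compound present from the start; fluorescence at 510 nm after 15 h, 37 C.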
ERK AVP inh = vasopressin-driven ERK pathway inhibition; HEK293-V1b, vasopressin-stimulated pERK AlphaScreen; Potency, µM (highest dose often 57.5 µM), for the others: top-dose activity, negative = inhibition, actives largely listed as inhibitors; actives 0.99% (n = 72,000); AID 995; also: potency is read from the fitted curve at half-maximal effect; % is scaled to controls: 0 for no effect and ±100 for the full control effect; nearly all actives have a fitted effect of over 55% in size
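qHTS, compounds titrated on V1b-expressing HEK293 cells. Preincubation 30 min at 37C, vasopressin 25 nM for 5 min, lysis 10 min, bead incubation 5 hr at room temperature.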
Hsp90 Hop PPI = changes Hsp90-Hop TPR2A binding signal, up or down. AlphaScreen TPR2A-His6 binding biotin-Hsp90 C-terminal peptide. Potency, µM (titrated, usually from 57 µM), without a hit: top-dose activity change, negative = inhibition. actives 0.44% (n = 71,000); active = well fitted curve in either direction with a large enough effect; inconclusive = small, poorly fitted or top-dose-only effect, or another doubt; also: potency is read from the fitted curve at half-maximal effect; % is scaled to controls: 0 for no effect and ±100 for the full control effect
HBB splicing = modulators of hemoglobin beta chain splicing | HBB splicing reporter cell assay, activation; EGFP reporter with mutant IVS2-654 intron; response scale: normalised to 500 nM splice-correcting PNA | Potency, µM (top dose mostly 46.1 µM), for inactives: top-dose activation, usual class: activators | actives 0.06% (n = 65,000) | AID 925; also: potency is read from the fitted curve at half-maximal effect; 0% is about no effect
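Compounds were applied for 2 days to HeLa EGFP-654 cells, 500/well in Optimem with 2% FCS. The reporter's EGFP is disrupted by mis-splicing of beta-globin intron IVS2-654. Readout: summed well GFP fluorescence from 488 nm laser scanning; reference was 500 nM antisense […] 654 PNA.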
* = called active by the depositor; i = inactive; ? = inconclusive; . = no result given; ! = not confirmed by another sample; [ ] = dose if it differs, or a comment. Shown are actives, neighbours in structure and some others; about 3% of the full set was active somewhere. Unless noted, calls follow the shape of the dose curve; as a rule, active = well fitted curve in the direction sought with a large enough effect; inconclusive = small, poorly fitted or top-dose-only effect, or another doubt; inactive = no such curve, though single readings can be large; an effect the other way counts as inactive or inconclusive.

SMILES | Ub-GFP proteasome | GFP derepression | Tau fil binding | ERK AVP inh | Hsp90 Hop PPI | HBB splicing
COc1cccc(N=Cc2ccc(O)cc2O)c1 | -6% | 0% | 32µM* | -8% | -3% | -1%
COc1cc(C(Nc2ccccn2)c2ccc3ccc(C)nc3c2O)cc(OC)c1O (stereo unspecified) | 5% | 0% | 13µM* | 26% | ? | -1%
O=C(O)[C@H]1CCCC[C@@H]1c1c2ccc(=O)c(O)c-2oc2c(O)c(O)ccc12 | 0%[9.17 µM] | -1%[9.22 µM] | 4µM* | -12%[11.5 µM] | ? | 4%[9.22 µM]
Cc1cccn2c(=O)c3cc(C(=O)NC(C)c4ccccc4)c(=N)n(CCCn4ccnc4)c3nc12 (stereo unspecified) | -11% | 2% | 1.3µM* | 22% | -21% | 0%
Nc1nc2n[nH]nc2c(=O)[nH]1 | 20%[20.5 µM] | 7%[20.6 µM] | -12%[25.6 µM] | -2%[25.7 µM] | 1%[26 µM] | 0.79µM*
CN(C)c1ccc(-c2nccc(NCCN3CCOCC3)n2)cc1 | 6% | 0%[9.22 µM] | 15% | -12% | -4% | 0%
COc1ccccc1N1CCN(CCCCN2C(=O)CCC2=O)CC1 | -3% | 0% | ? | 19% | -11% | .
Nc1nc(Cl)nc2c1ncn2[C@@H]1O[C@H](CO)[C@@H](O)[C@H]1O | . | 13%[20.6 µM] | . | 10µM* | . | .
Cc1ccc(O)c(-c2cc(C(=O)Nc3ccc(S(=O)(=O)N4CC(C)OC(C)C4)cc3)[nH]n2)c1 (stereo unspecified) | 3% | 3% | i | ? | -2% | -2%
Cc1ccc(NC(=O)c2cc(-c3ccco3)on2)cc1C | -7% | 0% | -5% | 5% | -8% | 0%
N#Cc1c(C(F)(F)F)cc(-c2ccco2)nc1SCc1ccncc1 | -8% | 18% | 61% | ? | -11% | 22%[57.5 µM]
CN(C)c1ccc(-c2ccc3ncnc(NCc4ccccc4)c3c2)cc1 | -1% | -5%[9.22 µM] | 2.5µM* | 13µM* | -18% | 0%
CN(C)C[C@H]1CCC2=C(C1=O)C(c1ccc(Cl)c(Cl)c1)C1=C(CC[C@H](CN(C)C)C1=O)O2 | -5%[9.17 µM] | -3%[9.22 µM] | 7%[11.4 µM] | 7%[11.5 µM] | -4%[11 µM] | 1%[9.22 µM]
CCCOc1ccc(C2c3c(oc4cc(C)c(C)cc4c3=O)C(=O)N2CCCN(C)C)cc1OCC (stereo unspecified) | 12% | 0% | -26% | -5% | -2% | 0%
CCN(CC)C(=O)Oc1ccc2c(=O)c(-c3ccc(OC)cc3)c(C)oc2c1 | -3% | 2% | 4% | 32µM* | -2% | 11%[0.369 µM]
CC(=O)NC(c1ccco1)c1ccc2cccnc2c1O (stereo unspecified) | -7% | ? | -13% | 16µM* | 7.9µM* | -1%
CCOc1ccc(NCC(=O)Nc2ccc(C)cc2C)cc1 | -2% | 8% | 32µM* | -10% | -13% | 7%
CCN1CCCC1Cn1c(-c2ccccc2)nc2c(N(CCOC)CCOC)nc(C)nc21 (stereo unspecified) | 2% | . | 40% | 10% | 1% | 0%
CCNc1nc(N)c(C(=O)c2ccc(Cl)s2)s1 | -1% | 0% | ? | 3.2µM* | -17% | 0%[57.5 µM]
Cn1c(NCc2cccc(Br)c2)nc2ccccc21 | -3% | 0% | 7% | 32µM* | -9% | -2%
CCOC(=O)N1CCC(Nc2c(Nc3ccc(C)c(C)c3)c(=O)c2=O)CC1 | -7% | -1% | 20µM* | 13% | -8% | 1%
O=c1c(O)c(-c2ccc(O)c(O)c2)oc2cc(O)ccc12 | 5% | 2%[9.22 µM] | ? | 13µM*! | 5% | .
CCN1CCN(C(=O)c2cnn3c(C(F)F)cc(-c4ccc(C)cc4)nc23)CC1 | 8% | 1% | 20µM* | 4% | -2% | .
O=C(Nc1ccc(SC(F)F)cc1)c1ccc2nccnc2c1 | 1% | 3% | 13µM* | 25µM* | -8% | -1%
CCC(=O)OCC(=O)c1c(N)n(Cc2ccccc2)c(=O)n(C)c1=O | 4% | -3% | 13% | -18% | -1% | 0%[57.5 µM]
SMILES | Ub-GFP proteasome | GFP derepression | Tau fil binding | ERK AVP inh | Hsp90 Hop PPI | HBB splicing
CCOc1ccc(N2C(=O)CC(N3CCN(c4ccccc4F)CC3)C2=O)cc1 (stereo unspecified) | 0% | 3% | 8% | 3% | -5% | -1%
O=[N+]([O-])c1ccc(Nc2nc3ccccc3s2)cc1 | -4%[9.17 µM] | 7%[9.22 µM] | 4µM* | 6%[11.5 µM] | -23%[11 µM] | 5%[9.22 µM]
C=CCNS(=O)(=O)c1ncnc2nc[nH]c12 | 0%[9.17 µM] | 0%[9.22 µM] | 7%[11.4 µM] | -7%[11.5 µM] | -1%[11 µM] | 3%[9.22 µM]
CC(C)=CCl | . | . | 0% | 13% | 1% | 2%
Cc1ccc2c(c1)N(CC(=O)NCC1COc3ccccc3O1)C(=O)CO2 (stereo unspecified) | 7% | . | -17% | . | 2% | -1%
COc1cc(N=Nc2cccc(S(N)(=O)=O)c2)c2ccccc2c1N | -4%[9.17 µM] | 2%[9.22 µM] | 1.6µM* | 17%[11.5 µM] | ? | 3%[9.22 µM]
COc1c(N2C[C@@H]3CCCN[C@H]3C2)c(F)cc2c(=O)c(C(=O)O)cn(C3CC3)c12 | . | . | . | 27% | . | .
O=C(Nc1cccs1)Nc1ccccc1Cl | . | -2% | 25µM* | ? | -11% | 0%[0.369 µM]
Cc1cccc(-c2noc(CCc3ccccc3)n2)c1 | 0% | -4% | -1% | 93% | 32µM* | 1%
O=C(O)C[C@H](Cc1ccc2c(c1)OCO2)C(=O)O | 3%[9.17 µM] | 0%[9.22 µM] | -5%[11.4 µM] | 14%[11.5 µM] | -5%[11 µM] | 2%[9.22 µM]
NC1=C2NC=N[C@@H]2N(C/C=C\c2ccccc2)C=N1 | -1%[9.17 µM] | -1%[9.22 µM] | 12%[11.4 µM] | -7%[11.5 µM] | -2%[11 µM] | 1%[9.22 µM]
O=c1cc(O)cc(/C=C\c2ccc(O)c(O)c2)o1 | 7% | 0% | 1% | ? | 13µM* | 3%
COc1ccccc1N1CSC2=C(C#N)C(c3ccc(SC)cc3)CC(=O)N2C1 (stereo unspecified) | -6% | . | 25µM* | 5% | -6%[2.3 µM] | 1%
CC(C)(C)NS(=O)(=O)c1cccc2nsnc12 | 15% | 0% | -1% | 28% | -2% | 0%
COc1cccc(CNc2ccc(S(N)(=O)=O)cc2)c1OC | 6% | 5% | -1% | -10% | -3% | -2%
COc1ccc(N2C(=O)c3ccc(NC(C)=O)cc3C2=O)cc1 | 2% | 0% | 2% | -6% | -1% | .
CN1CCN(C(=O)c2cc3nc(-c4ccccc4)cc(C(F)(F)F)n3n2)CC1 | -1% | -2% | 25µM* | -28% | -1% | -1%
O=C(/C=C\c1ccc(O)c(O)c1)OCCc1ccccc1 | 1% | 0% | 7% | ? | ? | 1%
Nc1ccccc1[N+](=O)[O-] | . | . | 9% | -12% | -15% | 0%
